For 40 compounds, Potency results are on record in PubChem BioAssay (Tox21).

Molecules are shown by their SMILES. Several values for one entry are separate records, joined by “and”; a condition that tells them apart may be missing. Equal entries are not always repeated. Inconclusive results are not listed. Where a call stands in place of a potency, no number is given. Activity calls are given as the source filed them. Calls follow the shape of the dose curve; as a rule, active = well fitted inhibition curve with a large enough effect in the repeat runs; inconclusive = weak or mixed curves; inactive = flat fitted curve, though single readings scatter.
Potency is read from the fitted curve at half-maximal effect.

The nature of the assay: qHTS assay to identify small molecule HDAC inhibitors (AID 1259364). Also: nearly all actives have a fitted effect of over 45% in size. To be noted: HCT-116 HDAC-Glo I/II luminescence, 2 h; series mostly up to 92.4 µM. The source says: U.S. Tox21 Program National Center for Advancing Translational Sciences [NCATS] NIH Chemical Genomics Center [NCGC] U.S. Environmental Protection Agency [EPA] National Institutes of Environmental Health Sciences [NIEHS] National Toxicology Program [NTP] U.S. Food and Drug Administration [FDA] Tox21 Assay Overview: Histone deacetylases (HDACs) are a group of epigenetic enzymes that regulate gene expression by histone deacetylation. HDACs are capable of introducing epigenetic modifications and such aberrations contribute to the onset and progression of several human diseases, thus making HDACs a popular therapeutic target. For identifying endogenous class I/II HDAC inhibitors a homogenous, luminogenic HDAC I/II cell based assay was used to measure the relative activity of class I and II HDACs from cells. Wild type HCT-116 cells were used to screen Tox21 libraries for identifying class I/II HDAC inhibitors.
Tox21 Assay Protocol Summary: HCT-116 cells were dispensed at 1,500 per well in 5uL of culture medium into white solid bottom 1536-well plates (Greiner Bio-One, Monroe, NC) using a Multidrop Combi (Thermo Scientific, Waltham, MA) dispenser. The assay plates were incubated at 37 C and 5% CO2 for an overnight, and then 23nL of compounds dissolved in DMSO and positive control were transferred using a Pintool station (Wako, San Diego, CA). The assay plates were incubated at 37C and 5% CO2 for 2hr. After compound treatment, 4uL of HDAC-Glo reagent (Promega Corporation, Madison, WI) was added to each well of the assay plates using Flying Reagent Dispenser (FRD, Aurora Discovery, San Diego, CA) and incubated the assay plates at room temperature for 30min. The luminescence signal was quantified using a ViewLux plate reader (Perkin Elmer, Shelton, CT).
A general note: qHTS replaces the single test concentration by a dilution series.
Regarding `CCOC(=S)S`, the Potency result was “inactive”. Regarding `Nc1ccncc1`, the Potency entry is “inactive”. Take `CNC(=O)N(C)c1nnc(C(C)(C)C)s1`: the Potency is 27.3 µM (active). `c1cc(OCC2CO2)ccc1Cc1ccc(OCC2CO2)cc1` (stereo not given): the Potency result is “inactive”. Turning to `CCC(C)c1ccc(O)cc1` (stereo not given), the Potency entry is “inactive”. As to `OCC(O)CO`, the Potency entry is “inactive”. In the case of `c1ccc(NNc2ccccc2)cc1` it was 15.4 µM (active). For `CCCCC(CC)COC(=O)c1ccc(C(=O)OCC(CC)CCCC)c(C(=O)OCC(CC)CCCC)c1` (stereo not given), the Potency entry was “inactive”. Consider `CN(C)C(=O)Nc1ccc(Cl)cc1`, for which the Potency entry was “inactive”.

For the compound `CC(C)Oc1cc(-n2nc(C(C)(C)C)oc2=O)c(Cl)cc1Cl`, the Potency result was “inactive”. The same measure for `Nc1cccnc1`: “inactive”. `CCC(CC)Nc1c([N+](=O)[O-])cc(C)c(C)c1[N+](=O)[O-]`: the Potency result is “inactive”.

In the case of `Nn1cnnc1`, the Potency entry is “inactive”.

As for `CCOP(=S)(OCC)O/N=C(\C#N)c1ccccc1`, the Potency result is “inactive”. On to `COC(=O)c1sccc1S(=O)(=O)NC(=O)Nc1nc(C)nc(OC)n1`, for which the Potency result was “inactive”. As for `Nc1c(Cl)cc([N+](=O)[O-])cc1Cl`, the Potency entry was “inactive”. As for `C#CCOS(=O)OC1CCCCC1Oc1ccc(C(C)(C)C)cc1` (stereo not given), the Potency result is “inactive”. For the compound `CCCCOCCOP(=O)(OCCOCCCC)OCCOCCCC`, the Potency entry is “inactive”. As for `Oc1cc(Cl)c(Cl)cc1Cl`, the Potency entry is “inactive”.

Consider `Oc1cc(Cl)ccc1Oc1ccc(Cl)cc1Cl`, for which the Potency result was “inactive”. Regarding `S=C1NCCN1`, the Potency entry is “inactive”. On to `Cc1ccc2c(c1N)C(=O)c1ccccc1C2=O`, for which the Potency was 7.61 µM (active) and 9.69 µM (active).

In the case of `CCCCCc1cc(O)cc(O)c1`, the Potency result is “inactive”. Take `CCCCN(CC)c1c([N+](=O)[O-])cc(C(F)(F)F)cc1[N+](=O)[O-]`: the Potency result is “inactive”. In the case of `CC(C)(c1cc(Cl)c(O)c(Cl)c1)c1cc(Cl)c(O)c(Cl)c1` it was “inactive”. The same measure for `O=[N+]([O-])c1cccc2ccccc12`: “inactive”; for `C#C[C@]1(O)CC[C@H]2[C@@H]3CCC4=CC(=O)CC[C@]4(C)[C@H]3CC[C@@]21C`: “inactive”. For `CCCCC(CC)COC(=O)Cl` (stereo not given), the Potency result is “inactive”. With `C=CCc1ccc(OC)cc1`, the Potency result was “inactive”. Regarding `O=C(O)CC[N+](=O)[O-]`, the Potency result was “inactive”.

Regarding `Brc1ccc(Oc2cc(Br)c(Br)cc2Br)c(Br)c1`, the Potency result was “inactive”. On to `C[C@]12CCC(=O)C[C@@H]1CC[C@@H]1[C@@H]2CC[C@]2(C)[C@@H](O)CC[C@@H]12`, for which the Potency entry was “inactive”.

Consider `COP(=S)(OC)Oc1ccc([N+](=O)[O-])cc1`, for which the Potency result was “inactive”. In the case of `O=c1oc2ccccc2c(O)c1C(CC(O)c1ccc(-c2ccc(Br)cc2)cc1)c1ccccc1` (stereo not given), the Potency entry was “inactive”.

For `N#Cc1cc(Br)c(O)c(Br)c1`, the Potency entry is “inactive”. `Clc1nc(Cl)nc(Cl)n1`: the Potency result was “inactive”.

In the case of `COc1ccc(C(CN(C)C)C2(O)CCCCC2)cc1` (stereo not given), the Potency entry is “inactive”.

As for `CC(C)C(=O)OCC(C)(C)C(OC(=O)C(C)C)C(C)C` (stereo not given), the Potency entry was “inactive”. Turning to `C=CCN(CC=C)C(=O)C(Cl)Cl`, the Potency result is “inactive”. With `NC(=S)Nc1ccccc1`, the Potency entry is “inactive”.
